Assay results as given in PubChem BioAssay (Tox21).
Inconclusive results are not listed. The source made the active and inactive calls. Unless noted, the call rests on the fitted dose curve; in most records, active means well fitted curve in the direction sought with a large enough effect in the repeat runs; inconclusive means weak or mixed curves; inactive means no such curve, though single readings can be large; an effect the other way counts as inactive or inconclusive.

Assays:
[1] = qHTS assay to identify small molecule antagonists of the thyroid receptor (TR) signaling pathway - cell viability counter screen (AID 743064); further: nearly all actives have a fitted effect of over 50% in size
Method in brief: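 GH3.TRE-Luc cells, 4 h pre-plating; cpd + T3 1 nM final; 37 °C 23.5 h; CellTiter-Fluor 30 min; fluorescence read.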

[2] = qHTS assay to identify small molecule antagonists of the thyroid receptor (TR) signaling pathway (AID 743065); further: nearly all actives have a fitted effect of over 55% in size; further: potency means the concentration at half of the fitted maximal effect
Method in brief: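 GH3.TRE-Luc rat pituitary cells carrying two TR response elements driving luciferase were plated for 4 h, given compound plus 1 nM T3 (final), and incubated 23.5 h at 37 C. ONE-Glo luminescence measured reporter inhibition; CellTiter-Fluor fluorescence tracked cytotoxicity.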

[3] = test system: thyroid hormone receptor (rat, GH3 cells); test: qHTS assay to identify small molecule agonists of the thyroid receptor (TR) signaling pathway (AID 743066; calls by dose curve; further: potency means the concentration at half of the fitted maximal effect)
[4] = target: Estrogen receptor (Homo sapiens) (UniProt P03372); test: qHTS assay to identify small molecule antagonists of the estrogen receptor alpha (ER-alpha) signaling pathway (AID 743069; active means well fitted curve in the direction sought with a large enough effect in the signal ratio in the repeat runs, not every such curve was filed as active; the % refers to the signal ratio)
Chain of Estrogen receptor (Homo sapiens) (P03372 whole entry, looked up): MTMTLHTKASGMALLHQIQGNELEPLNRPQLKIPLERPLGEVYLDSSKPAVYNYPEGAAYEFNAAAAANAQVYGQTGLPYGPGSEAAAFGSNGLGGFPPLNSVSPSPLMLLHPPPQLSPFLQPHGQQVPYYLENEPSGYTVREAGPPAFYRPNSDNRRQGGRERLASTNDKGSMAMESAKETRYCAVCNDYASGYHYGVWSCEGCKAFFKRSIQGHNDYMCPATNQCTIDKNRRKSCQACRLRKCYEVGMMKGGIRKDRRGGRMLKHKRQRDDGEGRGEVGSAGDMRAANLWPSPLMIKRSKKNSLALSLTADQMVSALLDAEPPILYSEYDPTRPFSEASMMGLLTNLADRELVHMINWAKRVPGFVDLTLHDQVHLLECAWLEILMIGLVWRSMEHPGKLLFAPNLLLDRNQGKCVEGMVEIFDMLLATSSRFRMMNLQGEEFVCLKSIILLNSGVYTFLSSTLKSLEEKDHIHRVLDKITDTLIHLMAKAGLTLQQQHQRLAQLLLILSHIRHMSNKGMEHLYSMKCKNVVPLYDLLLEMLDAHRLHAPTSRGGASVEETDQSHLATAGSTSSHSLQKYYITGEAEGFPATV
Method in brief: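 Estradiol-stimulated ER-alpha-UAS-bla HEK293 cells, 18 hr compound exposure at 37C. LiveBLAzer B/G substrate, 2 hr RT, fluorescence read.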

[5] = qHTS assay to identify small molecule antagonists of the estrogen receptor alpha (ER-alpha) signaling pathway - cell viability counter screen (AID 743074; calls by dose curve;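 further: HEK293 cells carrying ER-alpha-UAS-bla reporter stimulated with 17beta-estradiol; nearly all actives have a fitted effect of over 45% in size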)
[6] = target: Estrogen receptor (Homo sapiens) (UniProt P03372); test: qHTS assay to identify small molecule agonists of the estrogen receptor alpha (ER-alpha) signaling pathway (AID 743075; calls by dose curve;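 further: HEK293 GripTite cells with ER-alpha and UAS-driven beta-lactamase reporter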)
[7] = target: Estrogen receptor (Homo sapiens) (UniProt P03372); test: qHTS assay to identify small molecule agonists of the estrogen receptor alpha (ER-alpha) signaling pathway using the BG1 cell line (AID 743079); details: BG1Luc4E2 cells, ERE-luciferase agonist, 22 h; further: nearly all actives have a fitted effect of over 20% in size; further: potency means the concentration at half of the fitted maximal effect
[8] = qHTS assay to identify small molecule antagonists of the estrogen receptor alpha (ER-alpha) signaling pathway using the BG1 cell line (AID 743080; calls by dose curve;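 further: BG1 cells stimulated with 17beta-estradiol alongside compound; nearly all actives have a fitted effect of over 25% in size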; further: potency means the concentration at half of the fitted maximal effect)
Method in brief: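 BG1-Luc-4E2 cells (endogenous full-length ER-alpha, stable 4×ERE-luciferase) were starved 5 days in phenol-red-free medium with 10% charcoal-stripped FBS, plated 24 h, then given compound plus 17beta-estradiol for 21.5 h at 37 C; ONE-Glo luminescence read after 30 min.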

[9] = qHTS assay to identify small molecule antagonists of the estrogen receptor alpha (ER-alpha) signaling pathway using the BG1 cell line - cell viability counter screen (AID 743081);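 further: compound given together with 17beta-estradiol as the ER stimulus; nearly all actives have a fitted effect of over 45% in size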
Aromatase (Homo sapiens) = Aromatase (Homo sapiens) (UniProt P11511); test: qHTS assay to identify aromatase inhibitors (AID 743083); further: nearly all actives have a fitted effect of over 55% in size
Chain of Aromatase (Homo sapiens) (P11511 whole entry, looked up): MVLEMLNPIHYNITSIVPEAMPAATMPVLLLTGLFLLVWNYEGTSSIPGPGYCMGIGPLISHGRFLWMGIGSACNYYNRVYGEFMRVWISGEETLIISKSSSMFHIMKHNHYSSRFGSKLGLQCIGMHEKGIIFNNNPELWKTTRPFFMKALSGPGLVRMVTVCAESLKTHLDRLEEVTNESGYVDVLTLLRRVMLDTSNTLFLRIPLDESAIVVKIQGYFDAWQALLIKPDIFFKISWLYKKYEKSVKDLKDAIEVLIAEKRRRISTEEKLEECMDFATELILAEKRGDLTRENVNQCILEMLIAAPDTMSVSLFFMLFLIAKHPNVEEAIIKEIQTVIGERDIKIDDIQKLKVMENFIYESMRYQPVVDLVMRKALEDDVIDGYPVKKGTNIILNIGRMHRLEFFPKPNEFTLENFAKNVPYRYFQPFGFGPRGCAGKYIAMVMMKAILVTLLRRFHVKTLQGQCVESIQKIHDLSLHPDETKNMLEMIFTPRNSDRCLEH
On the % scale 0 is the no-effect control and ±100 the full control effect.

CCC(C)(C#N)N=NC(C)(C#N)CC (stereo unspecified)
inactive: Potency [1] | Potency [2] | Potency [3] | Potency [4] | Potency [5] | Potency [6] | activation ([7]; at 70.3 µM (top of the series)) -7.9% | Potency [8] | Potency [9] | Potency (Aromatase (Homo sapiens))

CN(C)C(=O)Oc1cc(OC(=O)N(C)C)cc(C(O)CNC(C)(C)C)c1 (stereo unspecified)
inactive: Potency [1] | Potency [2] | Potency [3] | Potency [4] | Potency [5] | Potency [6] | activation ([7]; at 32.5 µM (top of the series)) -8.21% | Potency [8] | Potency [9] | Potency (Aromatase (Homo sapiens))

CCOC(=O)CCl
inactive: Potency [1] | Potency [2] | Potency [3] | Potency [4] | Potency [5] | Potency [6] | activation ([7]; at 70.3 µM (top of the series)) 26.5% | Potency [8] | Potency [9] | Potency (Aromatase (Homo sapiens))

CCCC[N+](=O)[O-]
inactive: Potency [1] | Potency [2] | Potency [3] | Potency [4] | Potency [5] | Potency [6] | activation ([7]; at 70.3 µM (top of the series)) 8.37% | Potency [8] | Potency [9] | Potency (Aromatase (Homo sapiens))

CC1NCCOC1c1ccccc1 (stereo unspecified)
inactive: Potency [1] | Potency [2] | Potency [3] | Potency [4] | Potency [5] | Potency [6] | activation ([7]; at 70.3 µM (top of the series)) 12.2% | Potency [8] | Potency [9] | Potency (Aromatase (Homo sapiens))

Nc1c(Cl)c(F)nc(OCC(=O)O)c1Cl
inactive: Potency [1] | Potency [2] | Potency [3] | Potency [4] | Potency [5] | Potency [6] | activation ([7]; at 70.3 µM (top of the series)) -0.92% | Potency [8] | Potency [9] | Potency (Aromatase (Homo sapiens))

COc1cc(CCN)cc(OC)c1OC
inactive: Potency [1] | Potency [2] | Potency [3] | Potency [4] | Potency [5] | Potency [6] | activation ([7]; at 95 µM (top of the series)) -6.66% | Potency [8] | Potency [9]

C(COCC1CO1)OCC1CO1 (stereo unspecified)
active: Potency [2] 43.3 µM
inactive: Potency [1] | Potency [3] | Potency [4] | Potency [5] | Potency [6] | activation ([7]; at 70.3 µM (top of the series)) 0.393% | Potency [8] | Potency [9] | Potency (Aromatase (Homo sapiens))

Clc1cc2c(cc1Cl)Oc1cc(Cl)c(Cl)cc1O2
active: Potency [8] 0.0007 µM
inactive: activity change, negative = cytotoxic [1] 5.73% [at 0.341 µM] | activity, negative = inhibition [2] 0.19% [at 0.341 µM] | activation [3] -1.12% [at 0.329 µM] | activity, negative = inhibition [4] -7.88% [at 0.274 µM] | activity, negative = cytotoxicity [5] 14.4% [at 0.274 µM] | activation [6] -4.62% [at 0.274 µM] | activation ([7]; at 0.341 µM (top of the series)) -0.247% | activity change, negative = cytotoxicity [9] -0.0382% [at 0.341 µM]

O=[N+]([O-])CCO
inactive: Potency [1] | Potency [2] | Potency [3] | Potency [4] | Potency [5] | Potency [6] | activation ([7]; at 95 µM (top of the series)) -2.33% | Potency [8] | Potency [9] | Potency (Aromatase (Homo sapiens))

CC(O)CCl (stereo unspecified)
inactive: Potency [1] | Potency [2] | Potency [3] | Potency [4] | Potency [5] | Potency [6] | activation ([7]; at 70.3 µM (top of the series)) 8.02% | Potency [8] | Potency [9] | Potency (Aromatase (Homo sapiens))

CS(=O)(=O)Cl
inactive: Potency [1] | Potency [2] | Potency [3] | Potency [4] | Potency [5] | Potency [6] | activation ([7]; at 95 µM (top of the series)) 7.45% | Potency [8] | Potency [9] | Potency (Aromatase (Homo sapiens))

COc1cccc(C=O)c1
inactive: Potency [1] | Potency [2] | Potency [3] | Potency [4] | Potency [5] | Potency [6] | activation ([7]; at 70.3 µM (top of the series)) -1.53% | Potency [8] | Potency [9] | Potency (Aromatase (Homo sapiens))

N[C@@H](Cc1ccc(Oc2cc(I)c(O)c(I)c2)c(I)c1)C(=O)O
inactive: Potency [1] | Potency [2] | Potency [4] | Potency [5] | Potency [6] | activation ([7]; at 70.3 µM (top of the series)) -1.5% | Potency [8] | Potency [9] | Potency (Aromatase (Homo sapiens))
active: Potency [3] 0.168 µM

CC(C)(C)C(=O)Cl
inactive: Potency [1] | Potency [2] | Potency [3] | Potency [4] | Potency [5] | Potency [6] | activation ([7]; at 95 µM (top of the series)) -4.71% | Potency [8] | Potency [9] | Potency (Aromatase (Homo sapiens))

O=CCCl
inactive: Potency [1] | Potency [2] | Potency [3] | Potency [4] | Potency [5] | Potency [6] | activation ([7]; at 70.3 µM (top of the series)) 14.1% | Potency [8] | Potency [9] | Potency (Aromatase (Homo sapiens))

COc1ccccc1OC
inactive: Potency [1] | Potency [2] | Potency [3] | Potency [4] | Potency [6] | activation ([7]; at 70.3 µM (top of the series)) 21.9% | Potency [8] | Potency [9] | Potency (Aromatase (Homo sapiens))

CCOC1Oc2ccc(OS(C)(=O)=O)cc2C1(C)C (stereo unspecified)
inactive: Potency [1] | Potency [2] | Potency [3] | Potency [4] | Potency (Aromatase (Homo sapiens))

COC(=O)c1ccc(CBr)cc1
active: Potency [7] 6.94 µM
inactive: Potency [1] | Potency [2] | Potency [3] | Potency [4] | Potency [6] | Potency [9] | Potency (Aromatase (Homo sapiens))

NC(=O)CS(=O)C(c1ccccc1)c1ccccc1 (stereo unspecified)
inactive: Potency [1] | Potency [2] | Potency [3] | Potency [4] | Potency [5] | Potency [6] | activation ([7]; at 70.3 µM (top of the series)) -2.29% | Potency [8] | Potency [9] | Potency (Aromatase (Homo sapiens))

CC#Cc1cc(C)nc(Nc2ccccc2)n1
inactive: Potency [1] | Potency [2] | Potency [3] | Potency [4] | Potency [6] | Potency [9] | Potency (Aromatase (Homo sapiens))

CCC1(CC)C(=O)C=CNC1=O
inactive: Potency [1] | Potency [2] | Potency [3] | Potency [4] | Potency [5] | Potency [6] | activation ([7]; at 70.3 µM (top of the series)) 10.4% | Potency [8] | Potency [9] | Potency (Aromatase (Homo sapiens))

N=C(N)[Se]
inactive: Potency [1] | Potency [2] | Potency [3] | Potency [4] | Potency [5] | Potency [6] | activation ([7]; at 95 µM (top of the series)) -2.62% | Potency [8] | Potency (Aromatase (Homo sapiens))

ClCOCCl
inactive: Potency [1] | Potency [2] | Potency [3] | Potency [4] | Potency [5] | Potency [6] | Potency [8] | Potency [9] | Potency (Aromatase (Homo sapiens))
active: Potency [7] 61.4 µM
